Experimental data reported in PubChem BioAssay (Tox21).
Inconclusive results are not listed. Entries that show only a call come without a potency. Activity calls are given as the source filed them. Calls follow the shape of the full dose curve.

Experiment: p53 small molecule agonists, cell-based qHTS assay with rat liver microsomes (AID 1963578)
Outline: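 Quantitative HTS of the Tox21 10K library: p53RE-bla cells, rat liver microsomes plus NADPH at 0.5 mg/mL final each, 16 h at 37 C, beta-lactamase fluorescence detection.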

For `CCCCOC(=O)[C@H](C)O`, the Potency was “inactive”.

With `CCCCCC(C)=O` the Potency was “inactive”.

With `CCCCCCN` the Potency was “inactive”.

In the case of `O[C@@H]([C@H](O)[C@H](O)CBr)[C@H](O)CBr`, the Potency is reported as “inactive”.

For `CCO[Si](OCC)(OCC)c1ccccc1`, the Potency was “inactive”.

In the case of `N=c1nc(N2CCCCC2)cc(N)n1O`, the Potency is reported as “inactive”.

With `CC(C)OC=O` the Potency was “inactive”.

For `CC(=O)O[C@@H]1C[C@@H]2CC[C@@]1(C)C2(C)C`, the Potency was “inactive”.

For `O=S(=O)(O)c1cc(O)c(O)c(S(=O)(=O)O)c1`, the Potency was “inactive”.

For `C1C[C@@H]2[C@H]3CC[C@H](C3)[C@@H]2C1`, the Potency was “inactive”.

With `CN(C)CCCNCCCN` the Potency was “inactive”.

For `CC(C)=CCCC(C)CC=O` (stereo not drawn), the Potency was “inactive”.

In the case of `CCC(C(=O)OCCOCCN(CC)CC)c1ccccc1` (stereo not drawn), the Potency is reported as “inactive”.

For `CN(C)c1cc(NC(=O)CNC(C)(C)C)c(O)c2c1C[C@H]1C[C@H]3[C@H](N(C)C)C(=O)C(C(N)=O)=C(O)[C@@]3(O)C(=O)C1=C2O`, the Potency was “inactive”.

In the case of `CC(COCCO)OCCO` (stereo not drawn), the Potency is reported as “inactive”.

With `C=C(C)C(=O)OCCOCCOCCOC(=O)C(=C)C` the Potency was “inactive”.

With `O=[N+]([O-])c1ccccc1Nc1ccccc1` the Potency was “inactive”.

In the case of `CCCOCCC`, the Potency is reported as “inactive”.

With `CN1[C@@H]2CC[C@H]1CC(NC(=O)n1c(=O)[nH]c3ccccc31)C2` (stereo partly drawn) the Potency was “inactive”.

In the case of `CC1=C(C=O)C(C)(C)CC=C1`, the Potency is reported as “inactive”.

In the case of `COc1cc(S(N)(=O)=O)cc(C(=O)O)c1OC`, the Potency is reported as “inactive”.

For `CC(C)(C)NC(N)=O`, the Potency was “inactive”.

For `CC[C@H](c1ccc(O)cc1)[C@@H](CC)c1ccc(O)cc1`, the Potency was “inactive”.

For `CCOC(=O)c1ccc(C)cc1`, the Potency was “inactive”.

In the case of `CC[C@]1(O)C[C@@H]2CN(CCc3c([nH]c4ccccc34)[C@@](C(=O)OC)(c3cc4c(cc3OC)N(C)[C@H]3[C@@](O)(C(=O)OC)[C@H](OC(C)=O)[C@]5(CC)C=CCN6CC[C@]43[C@@H]65)C2)C1`, the Potency is reported as “inactive”.

For `CC(C)c1ccccc1O`, the Potency was “inactive”.

In the case of `O=C(O)CCCCCC(=O)O`, the Potency is reported as “inactive”.

In the case of `CC(C)C(=O)c1ccccc1`, the Potency is reported as “inactive”.

In the case of `CCC(C)C1CCCCC1=O` (stereo not drawn), the Potency is reported as “inactive”.

In the case of `CCCCCCCCSCC`, the Potency is reported as “inactive”.

For `COc1cc(C(=O)N2CCOCC2)cc(OC)c1OC`, the Potency was “inactive”.

With `CO[C@H]1C=CO[C@@]2(C)Oc3c(C)c(O)c4c(O)c(c(/C=N/N5CCN(C)CC5)c(O)c4c3C2=O)NC(=O)/C(C)=C\C=C[C@H](C)[C@H](O)[C@@H](C)[C@@H](O)[C@@H](C)[C@H](OC(C)=O)[C@@H]1C` the Potency was “inactive”.

For `CC(C)(C)NCCO`, the Potency was “inactive”.

For `O=C1c2c(O)ccc(Nc3ccc(CCO)cc3)c2C(=O)c2c([N+](=O)[O-])ccc(O)c21`, the Potency was “inactive”.

With `O=C(Nc1ccc([N+](=O)[O-])cc1)Nc1ccc([N+](=O)[O-])cc1` (tested in a mixture with another compound) the Potency was “inactive”.

For `CCOC(=O)CN`, the Potency was “inactive”.

With `CC1CCC(C(C)(C)S)C(=O)C1` (stereo not drawn) the Potency was “inactive”.

With `C=CCOCC(CC)(CO)COCC=C` the Potency was “inactive”.

In the case of `COCCCC/C(=N\OCCN)c1ccc(C(F)(F)F)cc1`, the Potency is reported as “inactive”.

For `CC(=O)c1sc(C)nc1C`, the Potency was “inactive”.

In the case of `O=C(c1ccccc1O)c1ccccc1O`, the Potency is reported as “inactive”.

In the case of `CCC(C)NC(N)=O` (stereo not drawn), the Potency is reported as “inactive”.

With `IC(I)I` the Potency was “inactive”.

With `O=C(/N=N/C(=O)OCc1ccccc1)OCc1ccccc1` the Potency was “inactive”.

In the case of `Cc1ccc(N(C)C)cc1`, the Potency is reported as “inactive”.

In the case of `O=P(OC(CCl)CCl)(OC(CCl)CCl)OC(CCl)CCl`, the Potency is reported as “inactive”.

With `CC(C)(CCC(=O)O)C(=O)O` the Potency was “inactive”.

In the case of `C=C1[C@H]2CC[C@@H]3[C@H]2C(C)(C)CCC[C@]13C`, the Potency is reported as “inactive”.

For `COc1ccc(NC(C)=O)cc1`, the Potency was “inactive”.

For `CCN(Cc1cccc(S(=O)(=O)O)c1)c1ccccc1`, the Potency was “inactive”.

In the case of `Cc1oc(C)c(C(=O)Nc2ccccc2)c1C`, the Potency is reported as “inactive”.

For `Oc1ccc(Sc2ccc(O)cc2)cc1`, the Potency was “inactive”.

For `CNCCS(=O)(=O)O`, the Potency was “inactive”.

For `CC(=O)Nc1ncc([N+](=O)[O-])s1`, the Potency was “inactive”.

For `CC(C)(C)c1cc(C(C)(C)C)c(O)c(C(C)(C)C)c1`, the Potency was “inactive”.

With `O=C(Cn1ccnc1[N+](=O)[O-])NCc1ccccc1` the Potency was “inactive”.

For `NC(=O)N[C@@H](CCC(=O)O)C(=O)O`, the Potency was “inactive”.

In the case of `CN(C)c1ccc2nc3ccc(=[N+](C)C)cc-3sc2c1`, the Potency is reported as “inactive”.

For `COCC(O)CO` (stereo not drawn), the Potency was “inactive”.

In the case of `CC(=O)Nc1ccc(C)cc1`, the Potency is reported as “inactive”.

With `NC(=Nc1ccccc1)Nc1ccccc1` the Potency was “inactive”.

For `Cc1cccc(Cl)c1`, the Potency was “inactive”.

For `CCOCCOCC`, the Potency was “inactive”.
